The values below come from PubChem BioAssay.

The structures appear in SMILES notation.

The nature of the assay: probe aLefty2 binding to arrayed compounds – biochemical, biotinylated probe, 635/667 nm fluorescence, primary screen (AID 1094).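 Also: score merges spot fluorescence near 667 nm with spot signal-to-noise ratio.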 The following applies: small-molecule microarray, higher = more signal.
Turning to `Cc1ccc(S[C@]2(C(=O)O)CC(=O)N(Cc3cc(C(F)(F)F)cc(C(F)(F)F)c3)[C@@H]2c2ccc(CO)cc2)cc1`, the composite z-score was -0.142. For `CCOC(=O)[C@H]1[C@@H]2C(=O)N3CCC[C@H]3[C@H](O[Si](C(C)C)(C(C)C)C(C)C)[C@H]2C=C2CCN(S(=O)(=O)c3ccc(C)cc3)C[C@H]21`, the composite z-score is -0.0795. The compound `CO[C@H]1O[C@H](CO)[C@@H](OC(=O)Nc2ccccc2-c2ccccc2)[C@H](OC(=O)Nc2ccc3c(c2)OCO3)[C@H]1OC(=O)Nc1ccc2c(c1)OCO2` had a composite z-score of 0.132.

`COc1ccccc1CN1C(=O)c2ccccc2[C@@]2(Cc3ccccc3N(CC(F)(F)F)C2=O)[C@@H]1c1ccc(CO)cc1` displayed a composite z-score of -0.332. The compound `CN(C)C(=O)[C@@]1(Cc2ccccc2CN=[N+]=[N-])N=C(c2ccc(OCCCO)cc2)O[C@H]1c1ccccc1CN=[N+]=[N-]` had a composite z-score of 0.514. For `COc1ccc(CCN2C(=O)[C@@]3(Cc4ccccc42)c2ccccc2C(=O)N(Cc2ccccc2OC)[C@H]3c2ccc(CO)cc2)cc1` the value was 0.0877; for `O=C1C2C=CC(C(O)c3ccc(Br)cc3)N(Nc3ccccc3F)C2C(=O)N1c1ccccc1` (stereo unspecified), -0.103; for `C=CCC(OC(C)=O)[C@@H]1[C@@H](N(Cc2cccc3ccccc23)C(=O)Cc2ccc(OC)cc2)c2cc(OCCCO)ccc2N1C(=O)c1ccc2ccccc2n1` (stereo partly specified), -0.109.

`COC(=O)C(CC#Cc1ccc2c(c1)[C@]1(C(=O)N2)[C@H](c2ccccc2OCCO)N2[C@H](c3ccccc3)[C@H](c3ccccc3)OC(=O)[C@H]2[C@@H]1C(=O)NC[C@H](O)c1ccccc1)C(=O)OC` came in with a composite z-score of -0.324. For `COc1ccc([Si](C)(C)[C@H]2[C@H](CCO)O[C@@]3(C(=O)N(Cc4cccc(N5C(=O)COc6ccccc65)c4)c4ccccc43)[C@@H]2C)cc1` the value was -0.0021; for `CCCCCCc1nc(C2CC2)cc2c1[Si](C(C)C)(C(C)C)OC2`, -0.152.

For `C=CCNC(=O)[C@@H]1[C@H]2C(=O)O[C@H](c3ccccc3)[C@H](c3ccccc3)N2[C@H](c2ccc(O)cc2)[C@@]12C(=O)N(C(=O)OCCOC)c1ccc(C#CC3(O)CCCCCC3)cc12`, the composite z-score amounted to 0.143. `CC(CO)N1C(=O)[C@@H]2[C@H]3C(=O)OCC=C[C@H]3OC23C=CCN(Cc2ccccc2)C(=O)[C@@H]13` (stereo partly specified): the composite z-score is -0.219. For `[N-]=[N+]=NCc1ccccc1C[C@@]1(C(=O)NCc2ccccc2)N=C(c2ccc(OCCCO)cc2)O[C@@H]1c1ccccc1N=[N+]=[N-]` the value was 0.198; for `C=CCN1Cc2ccccc2[C@H]2OC(c3ccc(OCCCO)cc3)=N[C@@]2(CC=C)C1=O`, 0.185; for `Cc1cc(C)cc(N2C(=O)CSC2c2cccc([N+](=O)[O-])c2)c1` (stereo unspecified), 0.154. To `CCOc1cc(C(O)C2C=CC3C(=O)N(C)C(=O)C3N2Nc2ccccc2)ccc1O` (stereo unspecified) belongs 0.0258; to `[N-]=[N+]=Nc1ccccc1C[C@]1(C(N)=O)N=C(c2ccc(OCCCO)cc2)O[C@H]1c1ccccc1N=[N+]=[N-]`, 0.546; to `NC(=O)NCC#Cc1ccc2c(c1)[C@]1(C(=O)N2)[C@H](C(=O)O)[C@H]2C(=O)O[C@H](c3ccccc3)[C@H](c3ccccc3)N2[C@@H]1c1ccc(OCCO)cc1`, -0.199. With `CCCCCCc1nc(C2CC2)cc2c1[Si](C(C)C)(C(C)C)O[C@H]2c1ccccc1`, the composite z-score was -0.0798. For `COc1cc2c(cc1OC)CN(C(=O)[C@@H]1[C@H]3C(=O)O[C@H](c4ccccc4)[C@H](c4ccccc4)N3[C@H](c3ccc(OCCO)cc3)[C@@]13C(=O)Nc1ccc(C#CC4(O)CCCCCC4)cc13)CC2` the value was -0.438; for `O=C1C[C@@](C(=O)NCCN2CCOCC2)(c2ccc([N+](=O)[O-])cc2)[C@@H](c2ccc(CO)cc2I)N1C1CCCCC1`, -0.147. For `COC(=O)[C@@]1(Cc2ccc(F)cc2)[C@H]2c3cc(C(=O)N4CCCC4)n(CCc4ccc(O)c(O)c4)c3C[C@H]2CN1C(=O)c1ccccc1` the value was 1.17; for `CC(C)N1C(=O)C[C@@](C(=O)NCCCN(C)C)(c2ccc([N+](=O)[O-])cc2)[C@H]1c1ccc(CO)cc1`, -0.0221; for `COC(=O)C1=CC(CCCO)=CC(C2CC2)N(C)C=C1C(=O)OC` (stereo unspecified), -0.117. In turn, `COC(=O)c1c(CC[C@@H](CO)NC(=O)N2CCC[C@H]2Cn2cc(Cc3ccccc3)nn2)oc(C(C)=O)c1C(=O)OC` registered a composite z-score of -0.147. For `O=C(N1CCCCC1)[C@@]1(CCS(=O)(=O)c2ccccc2)COC(c2ccc(OCCCO)cc2)=N1` the value was 0.369. `CC1=C[C@@]2(CO)C(=O)[C@]3(CO3)[C@@H]1[C@H]1[C@]2(C)C=C(CO)C(=O)[C@]12CO2` showed a composite z-score of -0.113. Compound `CCCNC(=O)[C@@]1(c2ccc([N+](=O)[O-])cc2)CC(=O)N(C2CCCCC2)[C@@H]1c1ccc(CO)cc1` yielded a composite z-score of 0.0744.

As to `NC(=O)NCC#Cc1ccc2c(c1)[C@]1(C(=O)N2)[C@H](C(=O)NC[C@H](O)c2ccccc2)[C@H]2C(=O)O[C@H](c3ccccc3)[C@H](c3ccccc3)N2[C@@H]1c1ccc(OCCO)cc1`, the composite z-score was 0.156. For `O=C1NC(=O)C2C1C=CC(C(O)CCc1ccccc1)N2Nc1ccc(Cl)cc1Cl` (stereo unspecified) the value was 0.379; for `CCCCC=C[C@@H](NC(=O)c1ccc(-c2ccccc2)cc1)c1ccccc1`, 0.179. To `COc1ccc([Si](C)(C)[C@@H]2[C@@H](CC(=O)N(CCO)Cc3ccccc3)O[C@]3(C(=O)N(Cc4cccc(N5CCOC5=O)c4)c4ccccc43)[C@H]2C)cc1` belongs -0.349; to `CC(C)N1CC=CC23O[C@@H]4C=CCOC(=O)[C@@H]4[C@H]2C(=O)N(CCCO)[C@@H]3C1=O` (stereo partly specified), -0.178; to `C=CCNC(=O)[C@H]1[C@@H]2C(=O)O[C@@H](c3ccccc3)[C@@H](c3ccccc3)N2[C@@H](c2ccc(O)cc2)[C@]12C(=O)N(C(=O)OCCOC)c1ccccc12`, -0.0095. On to `O=C1OCC=C[C@H]2OC34C=CCN(c5ccc(Cl)cc5)C(=O)[C@H]3N(CCO)C(=O)[C@@H]4[C@@H]12` (stereo partly specified), for which the composite z-score was -0.286.
